According to ChEMBL document CHEMBL5598561, “ASAP - In vitro binding kinetics” (2024):

Target: Nonstructural protein 3 (Zika virus) (UniProt A0A024AXB9)
Conditions: PRVABC59, Concentration 10.0 uM

Nonstructural protein 3 (Zika virus), sequence (A0A024AXB9 as listed by the source): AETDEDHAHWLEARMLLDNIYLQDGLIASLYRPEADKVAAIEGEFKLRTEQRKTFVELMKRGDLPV

Compound `NCCc1cccc(NC(=O)c2cc(Cl)cc3[nH]ncc23)c1` has a pKD (Immobilization level 3900.0 pg/mm2, Rmax 45.0 pg/mm2, ka 242931.571 M-1s-1, kd 0.931 1/s) of 5.42, a pKD (Immobilization level 4900.0 pg/mm2, Rmax 34.0 pg/mm2, ka 409629.847 M-1s-1, kd 0.648 1/s) of 5.8 and a pKD (Immobilization level 5500.0 pg/mm2, Rmax 28.0 pg/mm2, ka 470049.02 M-1s-1, kd 0.591 1/s) of 5.9. It also gave a pKD (Immobilization level 10000.0 pg/mm2, Rmax 29.0 pg/mm2, ka 565007.877 M-1s-1, kd 0.814 1/s) of 5.84, a pKD (Immobilization level 12000.0 pg/mm2, Rmax 46.0 pg/mm2, ka 296699.948 M-1s-1, kd 0.701 1/s) of 5.63 and a pKD (Immobilization level 13000.0 pg/mm2, Rmax 42.0 pg/mm2, ka 451227.872 M-1s-1, kd 0.736 1/s) of 5.79.
With `Cc1ccc(NC(=O)c2cc(Cl)cc3[nH]ncc23)cc1CN` the pKD (Immobilization level 3900.0 pg/mm2, Rmax 48.0 pg/mm2, ka 216599.094 M-1s-1, kd 1.609 1/s) was 5.13, the pKD (Immobilization level 4900.0 pg/mm2, Rmax 54.0 pg/mm2, ka 242573.531 M-1s-1, kd 1.329 1/s) was 5.26 and the pKD (Immobilization level 5500.0 pg/mm2, Rmax 70.0 pg/mm2, ka 222473.098 M-1s-1, kd 1.517 1/s) was 5.17. The pKD (Immobilization level 10000.0 pg/mm2, Rmax 57.0 pg/mm2, ka 286418.042 M-1s-1, kd 1.725 1/s) was 5.22, the pKD (Immobilization level 12000.0 pg/mm2, Rmax 54.0 pg/mm2, ka 243003.449 M-1s-1, kd 1.258 1/s) was 5.29 and the pKD (Immobilization level 13000.0 pg/mm2, Rmax 74.0 pg/mm2, ka 258887.039 M-1s-1, kd 1.289 1/s) was 5.3.
With `CCNCc1ccc(NC(=O)c2cc(Cl)cc3[nH]ncc23)cc1` the pKD (Immobilization level 3900.0 pg/mm2, Rmax 49.0 pg/mm2, ka 254831.951 M-1s-1, kd 6.984 1/s) was 4.56, the pKD (Immobilization level 4900.0 pg/mm2, Rmax 79.0 pg/mm2, ka 107155.284 M-1s-1) was 4.35 and the pKD (Immobilization level 5500.0 pg/mm2, Rmax 69.0 pg/mm2, ka 175345.198 M-1s-1) was 4.55. The pKD (Immobilization level 12000.0 pg/mm2, Rmax 35.0 pg/mm2, ka 320872.936 M-1s-1, kd 4.693 1/s) was 4.83.
For `CNCc1cccc(NC(=O)c2cc(Cl)cc3[nH]ncc23)c1`, the pKD (Immobilization level 3900.0 pg/mm2, Rmax 52.0 pg/mm2, ka 146599.437 M-1s-1, kd 4.892 1/s) was 4.48, the pKD (Immobilization level 4900.0 pg/mm2, Rmax 92.0 pg/mm2, ka 51361.571 M-1s-1, kd 2.243 1/s) was 4.36 and the pKD (Immobilization level 5500.0 pg/mm2, Rmax 53.0 pg/mm2, ka 187092.368 M-1s-1, kd 3.041 1/s) was 4.79. It also gave a pKD (Immobilization level 12000.0 pg/mm2, Rmax 56.0 pg/mm2, ka 231928.789 M-1s-1, kd 3.617 1/s) of 4.81.
Compound `Clc1cc(CNc2ccc3c(c2)CNC3)c2cn[nH]c2c1` has a pKD (Immobilization level 10000.0 pg/mm2, Rmax 2.0 pg/mm2, ka 219034.03 M-1s-1, kd 0.842 1/s) of 5.42, a pKD (Immobilization level 12000.0 pg/mm2, Rmax 10.0 pg/mm2, ka 126196.485 M-1s-1, kd 1.272 1/s) of 5 and a pKD (Immobilization level 13000.0 pg/mm2, ka 206129.831 M-1s-1, kd 1.048 1/s) of 5.29.
For `N#Cc1cc(Cl)cc(C(=O)Nc2ccc3c(c2)CNC3)c1`, the pKD (Immobilization level 10000.0 pg/mm2, Rmax 13.0 pg/mm2, ka 937740.865 M-1s-1, kd 1.0 1/s) was 5.97, the pKD (Immobilization level 12000.0 pg/mm2, Rmax 30.0 pg/mm2, ka 568340.521 M-1s-1, kd 0.543 1/s) was 6.02 and the pKD (Immobilization level 13000.0 pg/mm2, Rmax 21.0 pg/mm2, ka 849954.362 M-1s-1, kd 0.772 1/s) was 6.04.
Work on `O=C(Nc1ccc2c(c1)CNC2)c1cc(Cl)cc2ccncc12` yielded a pKD (Immobilization level 10000.0 pg/mm2, Rmax 18.0 pg/mm2, ka 555072.266 M-1s-1, kd 0.336 1/s) of 6.22, a pKD (Immobilization level 12000.0 pg/mm2, Rmax 46.0 pg/mm2, ka 241038.936 M-1s-1, kd 0.226 1/s) of 6.03 and a pKD (Immobilization level 13000.0 pg/mm2, Rmax 30.0 pg/mm2, ka 431290.6 M-1s-1, kd 0.289 1/s) of 6.17.
`O=C(Nc1ccc2c(c1)CNC2)c1cc(Br)cc2[nH]c([C@H]3CCOC3)nc12` was tested, and the pKD (Immobilization level 10000.0 pg/mm2, Rmax 19.0 pg/mm2, ka 727525.444 M-1s-1, kd 0.791 1/s) was 5.96, the pKD (Immobilization level 12000.0 pg/mm2, Rmax 41.0 pg/mm2, ka 451126.44 M-1s-1, kd 0.431 1/s) was 6.02 and the pKD (Immobilization level 13000.0 pg/mm2, Rmax 27.0 pg/mm2, ka 652953.753 M-1s-1, kd 0.609 1/s) was 6.03.
Compound `Cc1cc(C(=O)Nc2ccc3c(c2)CNC3)c2cn[nH]c2c1` has a pKD (Immobilization level 10000.0 pg/mm2, Rmax 20.0 pg/mm2, ka 694418.255 M-1s-1, kd 0.431 1/s) of 6.21, a pKD (Immobilization level 12000.0 pg/mm2, Rmax 39.0 pg/mm2, ka 340621.404 M-1s-1, kd 0.261 1/s) of 6.12 and a pKD (Immobilization level 13000.0 pg/mm2, Rmax 29.0 pg/mm2, ka 572465.277 M-1s-1, kd 0.338 1/s) of 6.23.
With `O=C(Nc1ccc2c(c1)CNC2)c1cc(Cl)nc2[nH]ncc12` the pKD (Immobilization level 10000.0 pg/mm2, Rmax 24.0 pg/mm2, ka 257771.158 M-1s-1, kd 2.862 1/s) was 4.96, the pKD (Immobilization level 12000.0 pg/mm2, Rmax 48.0 pg/mm2, ka 216828.153 M-1s-1, kd 2.008 1/s) was 5.03 and the pKD (Immobilization level 13000.0 pg/mm2, Rmax 31.0 pg/mm2, ka 263772.69 M-1s-1, kd 2.044 1/s) was 5.11.
In the case of `N#Cc1ccc(Cl)c(C(=O)Nc2ccc3c(c2)CNC3)c1`, the pKD (Immobilization level 10000.0 pg/mm2, Rmax 28.0 pg/mm2, ka 455778.547 M-1s-1, kd 4.384 1/s) is reported as 5.02, the pKD (Immobilization level 12000.0 pg/mm2, Rmax 32.0 pg/mm2, ka 264828.882 M-1s-1, kd 2.458 1/s) is reported as 5.03 and the pKD (Immobilization level 13000.0 pg/mm2, Rmax 23.0 pg/mm2, ka 313770.073 M-1s-1, kd 2.521 1/s) is reported as 5.09.
`Cn1cc(CCc2nc3c(C(=O)Nc4ccc5c(c4)CNC5)cc(Cl)cc3[nH]2)cn1` gave a pKD (Immobilization level 10000.0 pg/mm2, Rmax 29.0 pg/mm2, ka 162831.43 M-1s-1, kd 0.539 1/s) of 5.48, a pKD (Immobilization level 12000.0 pg/mm2, Rmax 67.0 pg/mm2, ka 60654.253 M-1s-1, kd 0.241 1/s) of 5.4 and a pKD (Immobilization level 13000.0 pg/mm2, Rmax 46.0 pg/mm2, ka 118753.092 M-1s-1, kd 0.416 1/s) of 5.46.
`O=C(Nc1ccc2c(c1)CNCC2)c1cc(Cl)cc2[nH]ncc12` showed a pKD (Immobilization level 10000.0 pg/mm2, Rmax 29.0 pg/mm2, ka 396120.04 M-1s-1, kd 1.246 1/s) of 5.5, a pKD (Immobilization level 12000.0 pg/mm2, Rmax 39.0 pg/mm2, ka 584891.909 M-1s-1, kd 0.796 1/s) of 5.87 and a pKD (Immobilization level 13000.0 pg/mm2, Rmax 25.0 pg/mm2, ka 840035.203 M-1s-1, kd 1.038 1/s) of 5.91.
`O=C(NCC(F)F)[C@H](Nc1ccc2c(c1)CNC2)c1cc(Cl)cc(C2CC2)c1` gave a pKD (Immobilization level 10000.0 pg/mm2, Rmax 47.0 pg/mm2, ka 474542.901 M-1s-1, kd 0.05 1/s) of 6.97, a pKD (Immobilization level 12000.0 pg/mm2, Rmax 82.0 pg/mm2, ka 199001.376 M-1s-1, kd 0.068 1/s) of 6.46 and a pKD (Immobilization level 13000.0 pg/mm2, Rmax 74.0 pg/mm2, ka 337297.719 M-1s-1, kd 0.055 1/s) of 6.78.
In the case of `CC(C)c1ccc(Cl)cc1C(=O)Nc1ccc2c(c1)CNC2`, the pKD (Immobilization level 10000.0 pg/mm2, Rmax 50.0 pg/mm2, ka 207835.98 M-1s-1, kd 5.69 1/s) is reported as 4.56, the pKD (Immobilization level 12000.0 pg/mm2, Rmax 40.0 pg/mm2, ka 170668.879 M-1s-1, kd 3.145 1/s) is reported as 4.74 and the pKD (Immobilization level 13000.0 pg/mm2, Rmax 24.0 pg/mm2, ka 212611.498 M-1s-1, kd 2.587 1/s) is reported as 4.92.
